# Source: PubChem BioAssay
# Shown are actives, neighbours in structure and some others; about 4.1% of the full set was active somewhere.
# ssDAF12 agonist: S. stercoralis DAF-12 nuclear receptor activators, primary screen, cell-based, luminescence, HEK293, GRIP1 co-expression, lit1-tk-luc | Nuclear hormone receptor DAF-12 (Strongyloides stercoralis) | HEK293 ssDAF-12/GRIP1 lit1-tk-luc reporter; % of 3 µM dafachronic acid response | activation, % at 6.8 µM | hit rate 1% among 370,000;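 active means activation above the mean over all tested compounds plus 3 SD, cut at about 0.9% in these data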;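 further: 0% = DMSO-only wells and 100% = 3 µM delta7-dafachronic acid wells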
# DAX1 inh-1: DAX1 (NR0B1) inhibitors, primary screen, cell-based, HEK293, Gal4-DAX1, luciferase luminescence; HEK293 Gal4-DAX1 luciferase reporter; inhibition, % at 6.75 µM; Nuclear receptor subfamily 0 group B member 1 (Homo sapiens), P51843; hit rate 0.99% among 340,000; AID 504766, 2011;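 active means inhibition above the mean over all tested compounds plus 3 SD, cut at about 4.2% in these data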;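 further: 0% = DAX1-transfected cells with DMSO and 100% = empty-vector control cells with DMSO; inhibition shows as a rise in luminescence from relieved DAX1 repression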
# Target sequence (P51843 207-470 limits assumed): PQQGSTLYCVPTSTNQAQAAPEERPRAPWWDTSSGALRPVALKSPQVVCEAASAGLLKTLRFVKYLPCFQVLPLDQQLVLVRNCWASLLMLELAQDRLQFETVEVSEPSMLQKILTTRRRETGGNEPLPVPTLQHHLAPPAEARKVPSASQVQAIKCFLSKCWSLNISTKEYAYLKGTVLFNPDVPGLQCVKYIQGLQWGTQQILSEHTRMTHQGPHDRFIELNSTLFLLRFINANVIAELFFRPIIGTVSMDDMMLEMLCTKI
# hgDAF12 agonist: H. glycines DAF-12 receptor agonists, primary screen, cell-based, luminescence, HEK293, GAL4 fusion, UAS-luciferase; activation, % at 6.8 µM; hit rate 1.8% among 370,000; HEK293 GAL4-hgDAF12 UAS-luciferase reporter, agonist luminescence; normalized to butyrate control; Nuclear hormone receptor DAF-12 (Heterodera glycines), GAL4 fusion; AID 687014, 2013;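 active means activation above a cutoff set at the mean of all screened compounds plus 3 SD, cut at about 10% in these data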;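 further: 0% = DMSO wells and 100% = sodium butyrate wells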
# hcDAF12 agonist: H. contortus DAF-12 nuclear receptor activators, primary screen, cell-based, luminescence, HEK293, lit1-tk-luc reporter; activation, % at 6.8 µM; HEK293 hcDAF-12 lit1-tk-luc reporter; 0% DMSO, 100% Δ7-dafachronic acid; hit rate 1.4% among 370,000; AID 652067, 2013;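 active means activation above the mean of all tested compounds plus 3 SD, cut at about 5.5% in these data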;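 further: 100% = response to 3 µM Δ7-dafachronic acid high control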
# DAX1 inh-2: DAX1 (NR0B1) inhibitors on StAR promoter, primary screen, cell-based, luminescence, SF-1 (NR5A1), full-length DAX-1; HEK293T StAR-luciferase reporter, SF-1/DAX-1 repression relief; inhibition, % at 6.8 µM; hit rate 1.1% among 370,000; AID 652010, 2013;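 active means inhibition above the mean over all tested compounds plus 3 SD, cut at about 3.6% in these data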;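 further: 0% = DAX-1 cells with DMSO and 100% = cells lacking DAX-1 with DMSO; higher inhibition means more luminescence from relief of DAX-1 repression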
# An asterisk follows results filed as active; . = not tested or not shown.
SMILES,ssDAF12 agonist,DAX1 inh-1,hgDAF12 agonist,hcDAF12 agonist,DAX1 inh-2
Cc1ccc(Nc2cc(=O)n(C)c(=O)[nH]2)cc1C,-1,-1,-1,0,1
CCCCNC(=O)C(NC(=O)c1cccnc1)C(=O)c1ccccc1 (configuration not stated),-1,.,-1,1,0
COc1ccc(C(=O)Nc2ccc3cn[nH]c3c2)c(OC)c1,0.9*,2,-2,1,1
CC(C)CCCCCCCCCCCCC(=O)NCC(=O)NC1C(O)C(O)C(Nc2ncnc3nc[nH]c23)OC1C(O)CO (configuration not stated),.,-6,.,.,.
O=C(COC(=O)c1cccc(-n2cnnn2)c1)Nc1c(Cl)cccc1C(F)(F)F,-1,0,-2,-1,3.9*
COc1ncnc2c1ncn2CCCN[C@H](C)c1cccc2ccccc12,0,1,0,1,0
COc1ccc(C(=O)Nc2cccc(C)c2)cc1,0,0,11*,3,4.0*
Nc1nc(CSc2ccccn2)nc(Nc2ccccc2)n1,1,4,11*,5,4
Cc1c(C(=O)Nc2cccc(F)c2)cnn1-c1ccccc1,1.6*,3,10*,5,2
Cc1c(C(=O)Nc2ccccc2)cnn1-c1ccccc1,0,2,10,5,1
Cc1ccc(S(=O)(=O)CCC(=O)OCCOc2cccc(Br)c2)cc1,-1,0,-1,0,-2
Cc1ccc(-n2nc(C)c3c(C(=O)OCC(=O)N(C)C4CCS(=O)(=O)C4)cc(-c4ccccc4)nc32)cc1 (configuration not stated),-1,0,-3,6.2*,0
CN1C2=C(C(=O)CC(C)(C)C2)C(c2cccs2)C2=C1CC(C)(C)CC2=O,-1,5.3*,0,-2,-1
COc1cccc(-c2noc(C3CCCN(C(=O)CC(C)(C)C)C3)n2)c1 (configuration not stated),-2,1,9,2,1
CCc1ccccc1OCC(=O)OCC(=O)Nc1cc(C)on1,-1,0,3,-1,3.8*
COc1cc(/C=N/OCC(=O)NC2CCCCC2C)ccc1OCc1ccc(Cl)cc1 (configuration not stated),0,3,11*,2,4.2*
CC(=O)Nc1cc(C)c2nc(NC(C)=O)sc2c1,-1,8.3*,1,0,1
O=C(c1cc2ccccc2oc1=O)N(Cc1cccc(Br)c1)C1CCS(=O)(=O)C1 (configuration not stated),-1,1,-1,0,0
COc1ccc2nc(Cl)c(/C=N/Nc3ccccn3)cc2c1,-1,1,10,2,4.1*
N=c1c2c(ccn1Cc1ccccc1)Oc1ccc3ccccc3c1C2c1ccccc1 (configuration not stated),-2,.,-3,-2,.
CC1(C)CC(=O)c2sc(NC(=O)c3ccco3)nc2C1,0,0,12*,5,2
CCCCCCCCN1C(=O)[C@@H](CC(=O)N2CCN(C(=O)OCC)CC2)C[C@@]2(C(=O)OC)C1=C[C@H](COCc1ccccc1)O[C@@H]2C,-1,.,1,1,0
Cc1cc(OCC(=O)N2CCC(C(N)=O)CC2)c2c(C)cc(=O)oc2c1,-2,7.5*,-2,0,-1
CCc1ccn2cc(-c3cc(-c4ccccc4)no3)nc2c1,-3,-9,-13,-6,-2
Cc1cc(NS(=O)(=O)c2ccc(NC(=O)/C=C/c3ccc(C)o3)cc2)nc(C)n1,-2,4.6*,-4,0,0
O=C(Nc1nc2c(F)cc(F)cc2s1)C1CCN(C(=O)c2ccc(F)cc2)CC1,0,2,10,5,4.0*
CCOc1ccccc1N(C(=O)Nc1cccc(Cl)c1)C1=NC(C)CS1 (configuration not stated),-2,4.5*,1,-3,-1
COc1ccc(OCCOC(=O)CNC(=O)c2ccc(F)cc2)cc1,-1,0,-1,1,1
